Test systems include NCI-H23 lung; NCI-H322M lung; HOP-62 NSCLC; NCI-H460 lung; HOP-92 NSCLC; A549/ATCC NSCLC; 786-0 renal; DU-145 prostate; K-562 leukemia; MALME-3M melanoma; MDA-MB-231 breast; RXF 393 renal; SF-268 CNS; SF-295 CNS; SF-539 CNS; UACC-257 melanoma; M14 melanoma; HCT-15 colon; COLO 205 colon; NCI-H522 lung.
Holding throughout (experiment): NCI-60 one-dose screen, 48 h (100 = growth as untreated, 0 = no growth, -100 = all killed)
Common to all, as to conditions: 10 µM unless noted

The panel holds about 83,000 compounds, 20% with a hit somewhere; the sample as a whole holds those more often.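 The test compound was applied at a single concentration to cells in 96-well plates for 48 hours, and percent growth was recorded.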 Unmarked numbers belong to inactive results. Activity calls are given as the source filed them. The calls were made as follows: active = growth percent below 10; inactive = the rest.

As for `O=C1CCC(N2C(=O)c3cccc(NCCCCCCOc4ccc(Nc5nccc(Nc6ccccc6)n5)cc4)c3C2=O)C(=O)N1` (stereo unspecified), the growth in the assay with NCI-H23 lung is 62.6%; in the assay on NCI-H322M lung it was 91.6%; in the assay with HOP-62 NSCLC it was 84.2%; in the assay on NCI-H460 lung, 83.6%; in the assay on HOP-92 NSCLC it was 84.1%; with A549/ATCC NSCLC, 81.6%. The growth in the assay on 786-0 renal is 91.9%; in the assay with DU-145 prostate, 97.8%; with K-562 leukemia, 46.8%; in the assay on MALME-3M melanoma, 76.7%; with MDA-MB-231 breast, 86.6%; in the assay on RXF 393 renal it was 94.7%. For the same compound, the growth with SF-268 CNS is 88.7%; in the assay on SF-295 CNS, 73.3%; with SF-539 CNS it was 89.1%; in the assay on UACC-257 melanoma it was 73.1%; in the assay with M14 melanoma it was 88.1%; with HCT-15 colon, 86.7%.
On to `CSc1nc2c(c(=O)[nH]1)N=C1c3ccccc3C(=O)C1C(c1ccc(F)cc1)N2` (stereo unspecified), for which the growth with NCI-H23 lung is 83.7%; in the assay with NCI-H322M lung, 92.3%; with HOP-62 NSCLC, 63.6%; in the assay on NCI-H460 lung, 51.7%; in the assay with HOP-92 NSCLC it was 58.3%; in the assay on A549/ATCC NSCLC it was 56.3%. Besides, the growth in the assay with 786-0 renal is 71.5%; with COLO 205 colon, 53.4%; in the assay on DU-145 prostate, 103%; with K-562 leukemia, 62.8%; in the assay with MALME-3M melanoma, 56.1%; in the assay with MDA-MB-231 breast, 93.3%. Moreover, the growth with SF-268 CNS is 65.5%; in the assay on SF-295 CNS, -29% (active); with SF-539 CNS, 68.7%; in the assay on UACC-257 melanoma it was 79.1%; in the assay with M14 melanoma, 43.4%; in the assay on HCT-15 colon, 46.1%.
In the case of `COc1cc(C(C)n2cc(-c3ccccc3)nn2)ccc1OC1CCCC1` (stereo unspecified), the growth was 45.4% in the assay on NCI-H23 lung; 78% with NCI-H322M lung; 52.7% in the assay on HOP-62 NSCLC; 74.1% with NCI-H460 lung; 54.7% with HOP-92 NSCLC; 61.3% in the assay on A549/ATCC NSCLC. The growth was 72.7% in the assay with 786-0 renal; 91.8% in the assay with COLO 205 colon; 85.6% with DU-145 prostate; 34% in the assay with K-562 leukemia; 63.7% with MALME-3M melanoma; 76% with MDA-MB-231 breast. The growth in the assay with RXF 393 renal was 83.1%; with SF-268 CNS, 72%; in the assay with SF-295 CNS it was 47.1%; in the assay on SF-539 CNS, 69.3%; with UACC-257 melanoma, 55.4%; in the assay on M14 melanoma, 82.8%. In the assay on HCT-15 colon, the growth is 62.2%.
In the case of `O=C(/C=C/c1ccccc1)c1ccc(Nc2nc(NCCO)nc(Nc3ccc(Cl)cc3)n2)cc1`, the growth is 82.7% with NCI-H23 lung; 91.6% in the assay with NCI-H322M lung; 93.2% with HOP-62 NSCLC; 81% in the assay on NCI-H460 lung; 96.2% in the assay on HOP-92 NSCLC; 64.6% with A549/ATCC NSCLC. The growth in the assay with 786-0 renal was 83.9%; in the assay with DU-145 prostate it was 73.6%; in the assay on K-562 leukemia it was 36.1%; in the assay on MALME-3M melanoma, 98.7%; in the assay with MDA-MB-231 breast it was 71.4%; in the assay with RXF 393 renal, 73.2%. In addition, the growth is 73.8% in the assay with SF-268 CNS; 96.1% in the assay on SF-295 CNS; 73% in the assay with SF-539 CNS; 94.7% with UACC-257 melanoma; 99.9% in the assay on M14 melanoma; 8.55% (active) in the assay with HCT-15 colon.
Consider `Cc1ccccc1CNC(=O)C1CN(c2ccc(Cl)cc2)N(c2ccc(Cl)cc2)C1=O` (stereo unspecified), for which the growth in the assay on NCI-H23 lung is 90.6%; in the assay with NCI-H322M lung, 89.1%; in the assay on HOP-62 NSCLC it was 83.2%; in the assay with NCI-H460 lung, 91.4%; in the assay on HOP-92 NSCLC it was 96.9%; in the assay on 786-0 renal, 96.7%. Besides, the growth with DU-145 prostate is 99.7%; in the assay with K-562 leukemia, 51.6%; in the assay with MALME-3M melanoma, 91.1%; with MDA-MB-231 breast, 84.6%; in the assay on RXF 393 renal, 91.6%; in the assay with SF-268 CNS, 83.7%. Also, the growth in the assay with SF-295 CNS was 90.1%; in the assay with SF-539 CNS it was 98.7%; in the assay with UACC-257 melanoma, 78.6%; in the assay on M14 melanoma, 90.1%; in the assay with HCT-15 colon, 78.8%.
For `O=C(Cc1ccccc1)NC(c1ccc(Cl)cc1)c1c(O)ccc2ccccc12` (stereo unspecified), the growth was 4.5% (active) in the assay with NCI-H23 lung; 15.4% with NCI-H322M lung; 30.9% with HOP-62 NSCLC; 5.44% (active) in the assay on NCI-H460 lung; -19.9% (active) in the assay with HOP-92 NSCLC; 9.06% (active) in the assay with A549/ATCC NSCLC. The growth is 26% in the assay on 786-0 renal; -38.6% (active) in the assay with COLO 205 colon; 33.6% in the assay on DU-145 prostate; 8.85% (active) with K-562 leukemia; -15.7% (active) with MDA-MB-231 breast; -6.64% (active) in the assay with RXF 393 renal. The growth with SF-268 CNS is 29.2%; with SF-295 CNS it was -36.4% (active); with SF-539 CNS it was 40%; in the assay with UACC-257 melanoma, -9.13% (active); in the assay on M14 melanoma it was 16.3%; in the assay with HCT-15 colon, 15.4%.
`COc1cc(C2CC(c3ccc(Nc4nc(NCCO)nc(N5CCOCC5)n4)cc3)=NN2c2cc(Cl)cc(Cl)c2)cc(OC)c1OC` (stereo unspecified): the growth in the assay on NCI-H23 lung was 56.7%; in the assay with NCI-H322M lung, 72.6%; in the assay with HOP-62 NSCLC, 67.2%; in the assay on NCI-H460 lung, 22.2%; in the assay on HOP-92 NSCLC, 32.7%; in the assay with NCI-H522 lung, 66%. Moreover, the growth in the assay on 786-0 renal was 12.5%; with DU-145 prostate, 67.5%; in the assay on K-562 leukemia, 21.9%; with MALME-3M melanoma, 77.6%; in the assay with MDA-MB-231 breast it was 49.2%; in the assay on RXF 393 renal it was 5.08% (active). Moreover, the growth in the assay with SF-268 CNS was 49.4%; in the assay on SF-295 CNS it was 50.1%; with SF-539 CNS, 41.4%; in the assay with UACC-257 melanoma, 80.2%; with M14 melanoma, 64.9%; with HCT-15 colon, 31.5%.
With `Nc1nc(N)c2c(n1)NC1(C=C(O)c3ccccc31)C1=C(N2)c2ccccc2C1=O` (stereo unspecified), the growth in the assay with NCI-H23 lung was 104%; in the assay with NCI-H322M lung it was 123%; with HOP-62 NSCLC it was 104%; with NCI-H460 lung it was 105%; in the assay with HOP-92 NSCLC, 87%; in the assay with A549/ATCC NSCLC, 110%. Further, the growth is 104% in the assay on 786-0 renal; 118% in the assay on COLO 205 colon; 98.7% in the assay with DU-145 prostate; 95.5% with K-562 leukemia; 108% with MALME-3M melanoma; 107% with MDA-MB-231 breast. The growth is 104% in the assay on SF-268 CNS; 109% in the assay on SF-295 CNS; 109% with SF-539 CNS; 120% in the assay on UACC-257 melanoma; 105% with M14 melanoma; 112% in the assay on HCT-15 colon.
On to `Cc1cccc2c(=O)c3c(sc12)c(NCCCNCCO)nc1ccccc13`, for which the growth with NCI-H23 lung was 55%; in the assay with NCI-H322M lung, 63.3%; in the assay with HOP-62 NSCLC it was 41.6%; in the assay with NCI-H460 lung it was 19.3%; with HOP-92 NSCLC, 29.4%; in the assay on 786-0 renal, 52.8%. Besides, the growth in the assay on DU-145 prostate is 35%; in the assay with K-562 leukemia, -51.3% (active); with MALME-3M melanoma, 26.9%; in the assay with MDA-MB-231 breast it was -1.61% (active); in the assay with RXF 393 renal, 43.3%; with SF-268 CNS it was 52.1%. The growth was 74.7% in the assay with SF-295 CNS; 59.4% in the assay on SF-539 CNS; 91.6% with UACC-257 melanoma; 35.1% with M14 melanoma; 0.41% (active) with HCT-15 colon.

(Values after PubChem BioAssay (NCI).)
